Where “and” joins values, the source holds several entries; their conditions need not be identical. Identical values can stand only once. A number with no mark means an inactive call. Calls of active or inactive are those of the source.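 Rule for the calls, unless noted: active = mean inhibition over 43.08%, the solvent-only control mean plus 3 SD; inactive = the rest.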
Columns and labels:
[1] = target: Nuclear receptor coactivator 3 (Homo sapiens) (UniProt Q9Y6Q9); experiment: SRC3 coactivator transcriptional activity inhibitors, confirmation, cell-based, luminescence, quadruplicate (AID 588792); settings: HEK293 GAL4-SRC3 luciferase reporter, at 3.6 µM, hits give high values;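 note: 0% = DMSO treated cells and 100% = gossypol at 36 µM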
[2] = system: transactivating tegument protein VP16 (Human herpesvirus 1), Gal4-VP16 luciferase reporter; experiment: VP16 transactivation inhibitors, counter-screen for SRC3 inhibitor project, cell-based, luminescence, high throughput (AID 588794; in the data active = inhibition above about 30%); settings: mammalian cells, VP16-driven luciferase reporter luminescence; at 3.6 µM; hits give high values
[3] = target: Nuclear receptor coactivator 1 (Homo sapiens) (UniProt Q15788); experiment: SRC1 coactivator transcriptional activity inhibitors, confirmation, cell-based, luminescence, quadruplicate (AID 588820;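 active = mean inhibition above 46.68%, the untreated control wells mean plus 3 SD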;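 note: 0% = DMSO wells and 100% = gossypol 36 µM treated wells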); settings: HEK293 GAL4-SRC1 luciferase reporter, at 3.6 µM, hits give high values
[4] = VP16 transactivation inhibitors, counter-screen for SRC1 inhibitor project, cell-based, luminescence, high throughput (AID 588824; in the data active = inhibition above about 25%); settings: cell-based VP16 transactivation luciferase luminescence; at 3.6 µM; hits give high values

Sequence of Nuclear receptor coactivator 3 (Homo sapiens) (Q9Y6Q9 whole entry, looked up, the tested form may be a part): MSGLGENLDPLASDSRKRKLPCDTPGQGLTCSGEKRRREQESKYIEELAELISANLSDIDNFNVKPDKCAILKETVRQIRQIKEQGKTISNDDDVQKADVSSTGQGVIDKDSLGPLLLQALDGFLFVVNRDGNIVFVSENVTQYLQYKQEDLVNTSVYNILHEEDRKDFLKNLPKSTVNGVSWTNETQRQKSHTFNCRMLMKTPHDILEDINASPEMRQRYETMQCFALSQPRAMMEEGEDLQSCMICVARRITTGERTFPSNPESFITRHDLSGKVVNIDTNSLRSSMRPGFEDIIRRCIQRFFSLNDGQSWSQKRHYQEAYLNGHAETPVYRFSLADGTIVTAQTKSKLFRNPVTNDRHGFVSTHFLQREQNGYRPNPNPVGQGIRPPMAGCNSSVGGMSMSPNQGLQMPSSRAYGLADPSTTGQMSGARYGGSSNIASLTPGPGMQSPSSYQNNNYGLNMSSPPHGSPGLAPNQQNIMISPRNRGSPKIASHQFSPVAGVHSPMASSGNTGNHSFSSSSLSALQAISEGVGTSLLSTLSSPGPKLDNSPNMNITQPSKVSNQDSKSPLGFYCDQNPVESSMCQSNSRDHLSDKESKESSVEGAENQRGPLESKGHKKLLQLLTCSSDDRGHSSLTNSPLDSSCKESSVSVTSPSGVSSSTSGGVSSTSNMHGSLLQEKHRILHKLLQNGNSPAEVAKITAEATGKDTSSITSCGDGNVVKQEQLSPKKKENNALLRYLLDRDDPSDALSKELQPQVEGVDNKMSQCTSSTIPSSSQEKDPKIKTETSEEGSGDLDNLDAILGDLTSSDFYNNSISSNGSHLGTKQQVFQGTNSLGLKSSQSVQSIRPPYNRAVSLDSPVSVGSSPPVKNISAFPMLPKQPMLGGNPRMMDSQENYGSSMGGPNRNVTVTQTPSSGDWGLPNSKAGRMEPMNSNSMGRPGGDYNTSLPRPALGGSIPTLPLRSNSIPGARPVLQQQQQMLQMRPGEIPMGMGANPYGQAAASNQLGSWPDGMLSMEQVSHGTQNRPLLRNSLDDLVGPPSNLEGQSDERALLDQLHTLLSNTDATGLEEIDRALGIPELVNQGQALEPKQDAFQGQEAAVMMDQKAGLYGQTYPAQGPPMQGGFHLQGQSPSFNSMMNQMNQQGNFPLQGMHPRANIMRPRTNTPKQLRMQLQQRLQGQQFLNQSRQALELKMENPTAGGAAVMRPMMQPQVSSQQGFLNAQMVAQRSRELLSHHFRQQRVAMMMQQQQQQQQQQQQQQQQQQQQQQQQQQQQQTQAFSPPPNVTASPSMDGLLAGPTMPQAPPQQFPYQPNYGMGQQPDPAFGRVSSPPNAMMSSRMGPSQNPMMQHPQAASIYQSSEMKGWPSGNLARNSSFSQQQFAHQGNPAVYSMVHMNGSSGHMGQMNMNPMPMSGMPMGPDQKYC
Sequence of Nuclear receptor coactivator 1 (Homo sapiens) (Q15788 whole entry, looked up, the tested form may be a part): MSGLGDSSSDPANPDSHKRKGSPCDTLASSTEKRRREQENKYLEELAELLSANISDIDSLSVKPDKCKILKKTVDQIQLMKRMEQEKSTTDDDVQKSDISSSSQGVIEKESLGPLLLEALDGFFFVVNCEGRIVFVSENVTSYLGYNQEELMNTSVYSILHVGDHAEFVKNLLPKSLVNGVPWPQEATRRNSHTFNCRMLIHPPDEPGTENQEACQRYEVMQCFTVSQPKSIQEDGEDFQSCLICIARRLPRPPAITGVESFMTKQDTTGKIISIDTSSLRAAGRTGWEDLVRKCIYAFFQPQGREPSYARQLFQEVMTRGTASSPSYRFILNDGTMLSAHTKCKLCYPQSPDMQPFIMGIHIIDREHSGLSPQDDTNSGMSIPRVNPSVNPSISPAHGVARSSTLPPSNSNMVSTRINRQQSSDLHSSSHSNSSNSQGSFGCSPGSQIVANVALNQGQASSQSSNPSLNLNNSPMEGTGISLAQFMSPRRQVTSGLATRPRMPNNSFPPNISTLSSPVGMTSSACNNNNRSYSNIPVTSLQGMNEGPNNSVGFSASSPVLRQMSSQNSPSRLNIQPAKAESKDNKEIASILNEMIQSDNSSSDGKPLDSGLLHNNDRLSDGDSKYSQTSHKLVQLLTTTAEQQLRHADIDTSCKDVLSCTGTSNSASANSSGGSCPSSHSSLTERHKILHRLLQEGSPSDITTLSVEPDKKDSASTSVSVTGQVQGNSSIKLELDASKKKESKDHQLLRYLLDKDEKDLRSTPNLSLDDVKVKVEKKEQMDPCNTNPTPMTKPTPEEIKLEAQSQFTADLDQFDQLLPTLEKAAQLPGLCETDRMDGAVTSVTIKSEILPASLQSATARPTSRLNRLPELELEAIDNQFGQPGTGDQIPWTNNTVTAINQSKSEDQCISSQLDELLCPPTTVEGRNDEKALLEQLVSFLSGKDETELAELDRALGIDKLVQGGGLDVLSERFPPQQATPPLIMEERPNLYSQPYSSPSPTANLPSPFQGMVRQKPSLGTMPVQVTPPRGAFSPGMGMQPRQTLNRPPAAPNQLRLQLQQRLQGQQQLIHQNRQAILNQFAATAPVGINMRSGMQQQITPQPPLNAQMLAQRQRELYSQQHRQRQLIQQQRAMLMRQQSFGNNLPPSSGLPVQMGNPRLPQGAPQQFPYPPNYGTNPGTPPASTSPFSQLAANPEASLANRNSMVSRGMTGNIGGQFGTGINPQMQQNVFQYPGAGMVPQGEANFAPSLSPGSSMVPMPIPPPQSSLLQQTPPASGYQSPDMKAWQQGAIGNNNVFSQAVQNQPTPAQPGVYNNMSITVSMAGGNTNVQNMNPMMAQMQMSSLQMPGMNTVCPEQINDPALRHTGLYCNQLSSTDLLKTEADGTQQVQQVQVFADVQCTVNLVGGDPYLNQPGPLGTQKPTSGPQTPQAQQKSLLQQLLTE

Structure (SMILES) | inhibition [1] | inhibition [2] | inhibition [3] | inhibition [4]
CCc1ccc(-c2cc(C(F)(F)F)n3nc(C(=O)Nc4cnn(Cc5ccc(C)cc5)c4)cc3n2)s1 | 10.1% | 9.55% | -3.69% | 7.47%
CC(C)(C)S(=O)N1Cc2cc(C(=O)NCC(F)(F)F)nc(-c3cccc(-c4cccc(F)c4)c3)c2[C@@H]1CCO (some centres undefined) | 10.3% | 2.05% | -14.2% | -2.6%
Cc1ccc(NC(=O)CCC(=O)N/N=C/c2ccc(O)cc2O)cc1 | 7.69% | 7.07% | 20.4% | 15.4%
O=C(NCc1ccco1)c1ccc2c(c1)N(Cc1ccccc1)CCS2 | 4.13% | 6.64% | 3.44% | 1.86%
Cc1nc(N)nc(N)c1-c1ccc(Cl)c(Cl)c1 | 58.5% (active) | 24.5% | 54.2% (active) | 33.6% (active)
CCn1ccnc1CN(C)Cc1cn[nH]c1-c1ccc(OC)c(F)c1 | 36.8% | 26.1% | 34.3% | 28% (active)
Cc1ccc(C(=O)CSc2cnc3ccccc3n2)cc1C | -16.1% | -33% | -96.7% | -68.1%
Cc1oc2c(Cl)c(Cl)c(O)c(CN(C)C)c2c1C(=O)c1ccc(Cl)cc1 | 44.1% (active) | 26.1% | 44.2% | 33.1% (active)
COC(CN(C(=O)CCl)C(C(=O)NC1CCCCC1)c1ccccc1C)OC (centres undefined) | 53.3% (active) | 24.2% | 26.2% | 25.1%
O=C(Nc1cccc(Cl)c1)Nc1nnc(-c2ccncc2)s1 | 40.1% | 31.9% (active) | 28.5% | 23.7%
CC(C)c1ccc(/C=N/Nc2ccc(C(=O)O)cc2)cc1 | -6.28% | -26.7% | -72.5% | -51.3%
CCn1nc(C)c(CNC(=O)c2cc(COc3ccc(F)cc3Cl)on2)c1C | 12.7% | 28.5% | 8.35% | 20%
CC(C)(C)c1nnc(N/N=C/c2cc(Br)ccc2O)n(N)c1=O | 79% (active) | 69.2% (active) | 72% (active) | 63% (active)
CC[n+]1ccccc1/C=C/c1ccc(N(C)C)cc1 | 15.6% | 47.5% (active) | 15.4% | 40.1% (active)
CN(Cc1c(C(=O)N/N=C/c2ccccc2O)nnn1-c1nonc1N)C1CCCCC1 | 66.8% (active) | 46.5% (active) | 59.7% (active) | 59.8% (active)
O=C(N/N=C\c1c(O)ccc2ccccc12)c1cncc(Br)c1 | 83% (active) | 84% (active) | 77.7% (active) | 80.5% (active)
Cc1ccc(S(=O)(=O)N(C)Cc2ccc(C(=O)N/N=C/c3ccc(OC(F)F)cc3OC(F)F)cc2)cc1 | 10.9% | 18.8% | -28.9% | 20%
COc1ccc(C(=O)N/N=C/c2cc(Br)ccc2O)cc1OC | 26.2% | 37.5% (active) | 22% | 42.5% (active)
O=C(CCSc1nc2ccccc2s1)N/N=C/c1c(O)ccc2ccccc12 | 20.2% | 23.7% | 36% | 32% (active)
COc1cc(C(=O)OCC(=O)Nc2sccc2C(N)=O)cc(OC)c1OC | 42.7% | 10.3% | -42.7% | 5.18%
CCOc1cc(/C=C2\CN(C)C/C(=C\c3ccc(O)c(OCC)c3)C2=O)ccc1O | 56.2% (active) | 60.4% (active) | -18.5% | 75.6% (active)
CC(=O)N1CCN(c2ccc(Oc3ncnc4sccc34)cc2)CC1 | 25.7% | 16.9% | 27.3% | 16.9%
O=C(Nc1nc(-c2ccc3ccccc3c2)cs1)C1CCN(S(=O)(=O)c2cccs2)CC1 | 8.55% | 32.2% (active) | -6.77% | 33.2% (active)
C(C#CCCCCCCCCC[n+]1ccccc1)#CCCCCCCCCC[n+]1ccccc1 | 58.9% (active) and 59.3% (active) | 70.3% (active) and 74.5% (active) | 41.7% | 73.4% (active)
Cc1nc2c(-c3ccc(Cl)cc3)c(C)[nH]n2c(=O)c1Cc1ccccc1 | 24.1% | 29.3% | 24.5% | 22.1%
O=C(Nc1nc(-c2ccccc2)cs1)c1ccc(N2CCOCC2)c([N+](=O)[O-])c1 | 56.2% (active) | 61.4% (active) | 15.3% | 64.8% (active)
